{
  "source": "PubChem BioAssay (Tox21)",
  "note": "Inconclusive results are not listed. A number with no mark means an inactive call. Active and inactive are the calls of the source. Calls follow the shape of the dose curve; as a rule, active = well fitted activation curve with a large enough effect in the repeat runs; inconclusive = weak or mixed curves, or effect the other way; inactive = no such curve, though single readings can be large or run the other way. % is scaled to controls: 0 for no effect and ±100 for the full control effect; potency is read from the fitted curve at half-maximal effect.",
  "data": [
    {"test": "qHTS assay to identify small molecule agonists of the retinoic acid receptor (RAR) signaling pathway (AID 1159553)", "settings": "C3RL4 RARE luciferase reporter, agonist, 6 h; series mostly up to 73.3 µM; activation: at the top concentration", "text": "National Center for Advancing Translational Sciences [NCATS] NIH Chemical Genomics Center [NCGC] U.S. Environmental Protection Agency [EPA] National Institutes of Environmental Health Sciences [NIEHS] National Toxicology Program [NTP] Assay overview: All-trans Retinoic acid (atRA) is the potent natural metabolite of retinol and plays an important role in normal embryonic development and maintenance of cellular phenotype in adult animals. atRA is the activating ligand for the retinoic acid receptors (RARs) which form heterodimers with retinoid X receptors (RXRs) on the retinoic acid response element (RARE). Through activation of the RAR/RXRs nuclear receptors, atRA regulates the transcription of a large number of protein-coding genes and regulatory RNAs. Intracellular levels of atRA are controlled by the retinol signaling pathway (RSP) that regulates the biosynthesis and catabolism of atRA to maintain physiological levels. Chemicals that interfere with the RSP can cause abnormal intracellular levels of atRA and therefore are potential developmental toxicants. To assess compounds for the potential adverse effect on embryonic development through interfering with retinol signaling, a cell-based RARE luciferase reporter gene assay was used. C3RL4 cell line (OARSA/CFSAN/FDA, Laurel, MD) was used to screen Tox21 10K compound library for identifying activators of the RSP.\nAssay Protocol Summary: C3RL4 cells were seeded at 1,000/well in 5 uL of assay medium into white solid 1,536-well tissue culture plates (Greiner Bio-One North America Inc. Monroe, NC) using a Multidrop Combi (Thermo Scientific, Waltham, MA) dispenser. After incubation at 37 C and 5% CO2 for an overnight, 23 nL of compounds dissolved in DMSO, positive control or DMSO only were transferred by a Pintool station (Kalypsys, San Diego, CA). After 6 hr incubation at 37 C and 5% CO2, 5 uL of Amplite Luciferase reagent (AAT Bioquest Inc. Sunnyvale, CA) was added to each assay plate using a Flying Reagent Dispenser (FRD) (Aurora Discovery, San Diego, CA). Luminescence was quantified on a ViewLux plate reader (PerkinElmer, Waltham, MA) after 30 min incubation at room temperature.", "values": [
      {"smiles": "S=C=NCc1ccccc1", "Potency": "69.3 µM (active)"},
      {"smiles": "CC1(C)[C@H](C=C(Cl)Cl)[C@@H]1C(=O)O[C@@H](C#N)c1cccc(Oc2ccccc2)c1", "activation": "-5.08%"},
      {"smiles": "c1ccc(C2CC2)c(OCC2=NCCN2)c1", "activation": "-2.54%"},
      {"smiles": "NNC(=O)c1cccnc1", "Potency": "30.7 µM (active)"},
      {"smiles": "O=NN1CCCCCC1", "activation": "-1.72%"},
      {"smiles": "CN(C)c1ccc(N(C)C)cc1", "Potency": "12.2 µM (active)"},
      {"smiles": "C=CC(=O)OC", "activation": "0.0242% [at 94.8 µM]"},
      {"smiles": "Oc1ccc(Cl)c(Cl)c1Cl", "activation": "-6.34% [at 94.8 µM]"},
      {"smiles": "II", "activation": "-7.21%"},
      {"smiles": "c1cc2ccc3cccc4ccc(c1)c2c34", "activation": "-13.8% [at 94.8 µM]"},
      {"smiles": "CC1Sc2c(C(=O)O)c(=O)c3cc(F)c(N4CCNCC4)cc3n21", "note": "(stereo not given)", "activation": "0.0913%"},
      {"smiles": "O=[N+]([O-])c1ccc(F)c([N+](=O)[O-])c1", "activation": "-4.47% [at 94.8 µM]"},
      {"smiles": "CCCN(CCC)c1c([N+](=O)[O-])cc(S(C)(=O)=O)cc1[N+](=O)[O-]", "activation": "-5.36%"},
      {"smiles": "CCCC(Cn1cncn1)c1ccc(Cl)cc1Cl", "note": "(stereo not given)", "activation": "-3.36%"},
      {"smiles": "O=C(O)c1ccccc1C(=O)Nc1cccc2ccccc12", "activation": "-0.612%"},
      {"smiles": "Brc1ccccc1", "activation": "0.405%"},
      {"smiles": "N#Cc1ccc(Cl)cc1", "activation": "-0.765%"},
      {"smiles": "N#CCc1ccccc1", "activation": "2.02% [at 94.8 µM]"},
      {"smiles": "CCC(Cl)CCl", "note": "(stereo not given)", "activation": "0.0715% [at 94.8 µM]"},
      {"smiles": "CO/C=C(/C(=O)OC)c1ccccc1COc1cccc(C(F)(F)F)n1", "activation": "-11.5%"},
      {"smiles": "CC[C@H]1C[C@H]2[C@@H]3CCC4=CC(=O)CC[C@@H]4[C@H]3CC[C@]2(C)[C@H]1O", "activation": "2.89%"},
      {"smiles": "C=CC(=O)OCC(C)O", "note": "(stereo not given)", "activation": "5.18% [at 94.8 µM]"},
      {"smiles": "CCOP(=O)(OCC)SCCSCC", "activation": "4.65%"},
      {"smiles": "CCCCOC(=O)c1ccccc1C(=O)OCc1ccccc1", "Potency": "inactive"},
      {"smiles": "ClCC(Br)CBr", "note": "(stereo not given)", "activation": "-0.419%"},
      {"smiles": "CC(C)(Cl)[N+](=O)[O-]", "activation": "0.0628% [at 94.8 µM]"},
      {"smiles": "COc1nn(C(=O)NS(=O)(=O)c2ccccc2OC(F)(F)F)c(=O)n1C", "activation": "1.43%"},
      {"smiles": "O=C=Nc1ccc(Cl)cc1", "Potency": "24.3 µM (active)"},
      {"smiles": "CNC(C)Cc1ccccc1OC", "note": "(stereo not given)", "activation": "-1.06%"},
      {"smiles": "COc1ccc(-c2ccccc2)cc1NNC(=O)OC(C)C", "activation": "-4.58% [at 94.8 µM]"},
      {"smiles": "CCOC(=O)C(Cl)C(C)=O", "note": "(stereo not given)", "activation": "-1.31% [at 94.8 µM]"},
      {"smiles": "CCCCCCCCCC(=O)O[C@H]1CC[C@H]2[C@@H]3CCC4=CC(=O)CC[C@@H]4[C@H]3CC[C@]12C", "activation": "0.285%"},
      {"smiles": "CCBr", "activation": "1.32% [at 94.8 µM]"},
      {"smiles": "Cc1ccccc1CCl", "activation": "0.0114%"},
      {"smiles": "O=Cc1ccc(Cl)cc1Cl", "activation": "0.0417% [at 94.8 µM]"},
      {"smiles": "Cc1c(F)c(F)c(COC(=O)C2C(/C=C(\\Cl)C(F)(F)F)C2(C)C)c(F)c1F", "note": "(stereo not given)", "activation": "-2.66%"},
      {"smiles": "Cn1cc[n+](C)c1", "note": "(tested in a mixture with another compound)", "activation": "0.378% [at 94.8 µM]"},
      {"smiles": "CC(C)(C)C(O)C(Oc1ccc(Cl)cc1)n1cncn1", "note": "(stereo not given)", "activation": "-31.7%"},
      {"smiles": "CCN(C)N=O", "activation": "-0.455%"},
      {"smiles": "BrCCCCBr", "activation": "0.794%"}
    ]}
  ]
}
